Experimental data as given in PubChem BioAssay AID2669 (National Center for Advancing Translational Sciences (NCATS), 2010).
Inconclusive results are not listed. Active and inactive are the calls of the source. Calls follow the shape of the dose curve; as a rule, active = well fitted inhibition curve with a large enough effect; inconclusive = small, poorly fitted or top-dose-only effect, or effect the other way; inactive = flat fitted curve, though single readings scatter.

Assay: qHTS Assay Multiplex Screening to Identify Dual Action Probes in a Cell Model of Huntington: Cytoprotection (Protease relase)
Conditions: PC12 HttQ103 cells, Cytotox-Glo protease release, 40 h; series mostly up to 46.1 µM; activity change, negative = inhibition: at the top concentration
From the text: NIH Chemical Genomics Center [NCGC]
NIH Molecular Libraries Probe Production centers Network [MLPCN]
Assay Submitter (PI): Wei Zheng
Huntington's disease is a neurodegenerative disorder caused by a trinucleotide repeat expansion in Exon 1 of the Huntingtin gene. The CAG trinucleotide encodes glutamine and polyglutamine expansions cause cell death in selective areas of the brain. Huntington polyglutamine repeats have the tendency to form aggregates which are observable in later stages of the disease. The exact nature of the aggregates, whether toxic, protective, or insignificant, is unclear.
A stable PC12 cell line containing a gene fusion of Exon 1 of the Huntingtin gene linked to GFP under the control of the inducible ecdysone promoter were used as the cell-based model of Huntington Disease for high throughput screening. Exon 1 of the Huntingtin gene contained an expansion of 103 polyglutamines (Q103) which, when expressed, caused cell death and distinct, bright GFP aggregates. The amount of cell death and the size and intensity of GFP aggregates increased over time and induction level. In the primary screen, cell death were quantified with a measurement of ATP content in the cells. A maximal 40-50% of cell death was observed when the Huntington gene was induced in this cell line.
We optimized this assay in a homogeneous 1536 well format. A quantitative high throughput screen (qHTS) was conducted on the PC12 cells which were induced to express the toxic fusion construct. Small molecules which prevented cell death were considered hits, and were further studied. The present assay is an alternate assay for cytoprotection using Promega's Cytotox-Glo reagent.
PC12 cells stably containing a construct with an ecdysone inducible promoter expressing GFP fused to the exon 1 of HTTQ103 (Huntington protein which containing a 103 ployglutamine expansion) were used.
NCGC Assay Protocol Summary:
Sequence, Parameter, Description
1, Reagent, 5 uL 1500 cells/well 1536 TC treated White clear bottom plate
2, Compound, 23 nL Tebufenozide inducer (100 nM final) to all columns
3, Compound, 23 nL 40 uM to 0.5 nM Libraries
5, Reagent, 2 ul Promega's Cytotox-Glo assay reagent
6, Detector, 4 sec integration with a Viewlux Luminescent
Media consisted of phenol red free DMEM + 5% equine serum (Hyclone # SH30072.03 ), 5% supplemented Bovine Calf Serum (Hyclone # SH30074.03 ), 1x pen/strep, no G418

| SMILES | activity change, negative = inhibition | Potency |
| --- | --- | --- |
| CC[C@]1(C2=NCCN2)Cc2ccccc2O1 | 6.43% (inactive) |  |
| C[C@@]1(CO)[C@H](O)CC[C@@]2(C)[C@H]1CC[C@H]1C[C@@H]3C[C@@]12CC[C@]3(O)CO | 8.07% (inactive) |  |
| Oc1cc(Cl)ccc1Oc1ccc(Cl)cc1Cl | -6.35% (inactive) |  |
| NC(=O)c1sc2nc3c(c(-c4cccs4)c2c1N)CCCC3 | -20.3% (inactive) |  |
| O=C1C=C2C=C[C@H]3C[C@@]2(O1)[C@H]1CCCCN31 |  | 794 nM (active) |
| C[C@H]1CC[C@@]2(NC1)O[C@@H]1C[C@H]3[C@@H]4CC=C5C[C@@H](O)CC[C@]5(C)[C@@H]4CC[C@]3(C)[C@@H]1[C@@H]2C | 15% (inactive) |  |
| CCC(C)C(=O)OC1C(O)C2C(CN3CC(C)CCC3[C@]2(C)O)C2C[C@]34O[C@@]5(O)C(OC(=O)C(C)(O)CC)CCC3(C)C5C(OC(C)=O)C(OC(C)=O)C4[C@@]21O (some centres not stated) | 13.4% (inactive) |  |
